Experimental findings from PMC12864922, “TDP-43 directly inhibits mRNA accumulation in neurites through modulation of mRNA stability” are described below.

The full ranking holds about 9,900 sequences; the median of “r (bound/input frequency ratio)” is about 0.7, and the highest 2% start at about 6.5. The sample as a whole holds a higher share of the highest values than the screen did.

B1: ENSMUSG00000022095.273|Fam160b2 (ssRNA)
RNA: GGGAGUUCUACAGUCCGACGAUCGCUUCGAUAUCCGCAUGCUAAUGUGAGUGUGUGUGUGUGUGUGUGUGAGAGAGAGAGAGAGAGAGAGAGAGCUGUGAGUACACAUGGGUGCUGGUGUGGGACAGGAGCAGAUCUUGGUGGAGUGGGUCUACACUUGAGAUUUGUACUCGUUUGAGAGGCUGGGCAAUACUCAAUGCACUUUGGCAUUUGCAUGGUGUCUUCACAACAGCACAGCAAUAAACAUUGUGAUUGUGUGGACAUGCUGACUCUCCCCAGUCUGCUUUUCUUUUCCCCAAGCUUUCUCUUGCGGUCGCACUAGUGUGGAAUUCUCGGGUGUCAAGG
B2: ENSMUSG00000022095.272|Fam160b2|13:33;80:84;216:221 (ssRNA)
RNA: GGGAGUUCUACAGUCCGACGAUCGCUUCGAUAUCCGCAUGCUAGAAUGAAUGUGACACACACACACACACACACACAGAGAGAGAGAGAGAGAGAGAGAGCUGUGAGUACACAUGGGUGCUGCACACGGACAGGAGCAGAUCUUGGUGGAGUGGGUCUACACUUGAGAUUUGUACUCGUUUGAGAGGCUGGGCAAUACUCAAUGCACUUUGGCAUUUGCAUGGUGUCUUCACAACAGCACAGCAAUAAACAUUGUGAUACACACGACAUGCUGACUCUCCCCAGUCUGCUUUUCUUUUCCCCACUCUUGCGGUCGCACUAGUGUGGAAUUCUCGGGUGUCAAGG
B3: ENSMUSG00000022095.269|Fam160b2 (ssRNA)
RNA: GGGAGUUCUACAGUCCGACGAUCGCUUCGAUAUCCGCAUGCUAAGAGAGAGAGCGAGCUAUGAAUGAAUGUGAGUGUGUGUGUGUGUGUGUGUGAGAGAGAGAGAGAGAGAGAGAGAGCUGUGAGUACACAUGGGUGCUGGUGUGGGACAGGAGCAGAUCUUGGUGGAGUGGGUCUACACUUGAGAUUUGUACUCGUUUGAGAGGCUGGGCAAUACUCAAUGCACUUUGGCAUUUGCAUGGUGUCUUCACAACAGCACAGCAAUAAACAUUGUGAUUGUGUGGACAUGCUGACUCUCCCCAGUCUCUUGCGGUCGCACUAGUGUGGAAUUCUCGGGUGUCAAGG
B4: ENSMUSG00000022095.272|Fam160b2 (ssRNA)
RNA: GGGAGUUCUACAGUCCGACGAUCGCUUCGAUAUCCGCAUGCUAGAAUGAAUGUGAGUGUGUGUGUGUGUGUGUGUGAGAGAGAGAGAGAGAGAGAGAGAGCUGUGAGUACACAUGGGUGCUGGUGUGGGACAGGAGCAGAUCUUGGUGGAGUGGGUCUACACUUGAGAUUUGUACUCGUUUGAGAGGCUGGGCAAUACUCAAUGCACUUUGGCAUUUGCAUGGUGUCUUCACAACAGCACAGCAAUAAACAUUGUGAUUGUGUGGACAUGCUGACUCUCCCCAGUCUGCUUUUCUUUUCCCCACUCUUGCGGUCGCACUAGUGUGGAAUUCUCGGGUGUCAAGG
B5: ENSMUSG00000022095.268|Fam160b2 (ssRNA)
RNA: GGGAGUUCUACAGUCCGACGAUCGCUUCGAUAUCCGCAUGCUAAGAGAGAGAGAGAGAGCGAGCUAUGAAUGAAUGUGAGUGUGUGUGUGUGUGUGUGUGAGAGAGAGAGAGAGAGAGAGAGAGCUGUGAGUACACAUGGGUGCUGGUGUGGGACAGGAGCAGAUCUUGGUGGAGUGGGUCUACACUUGAGAUUUGUACUCGUUUGAGAGGCUGGGCAAUACUCAAUGCACUUUGGCAUUUGCAUGGUGUCUUCACAACAGCACAGCAAUAAACAUUGUGAUUGUGUGGACAUGCUGACUCUCCUCUUGCGGUCGCACUAGUGUGGAAUUCUCGGGUGUCAAGG
B6: ENSMUSG00000022095.271|Fam160b2 (ssRNA)
RNA: GGGAGUUCUACAGUCCGACGAUCGCUUCGAUAUCCGCAUGCUAAGCUAUGAAUGAAUGUGAGUGUGUGUGUGUGUGUGUGUGAGAGAGAGAGAGAGAGAGAGAGAGCUGUGAGUACACAUGGGUGCUGGUGUGGGACAGGAGCAGAUCUUGGUGGAGUGGGUCUACACUUGAGAUUUGUACUCGUUUGAGAGGCUGGGCAAUACUCAAUGCACUUUGGCAUUUGCAUGGUGUCUUCACAACAGCACAGCAAUAAACAUUGUGAUUGUGUGGACAUGCUGACUCUCCCCAGUCUGCUUUUCUUUCUCUUGCGGUCGCACUAGUGUGGAAUUCUCGGGUGUCAAGG
B7: ENSMUSG00000022095.270|Fam160b2 (ssRNA)
RNA: GGGAGUUCUACAGUCCGACGAUCGCUUCGAUAUCCGCAUGCUAAGAGCGAGCUAUGAAUGAAUGUGAGUGUGUGUGUGUGUGUGUGUGAGAGAGAGAGAGAGAGAGAGAGAGCUGUGAGUACACAUGGGUGCUGGUGUGGGACAGGAGCAGAUCUUGGUGGAGUGGGUCUACACUUGAGAUUUGUACUCGUUUGAGAGGCUGGGCAAUACUCAAUGCACUUUGGCAUUUGCAUGGUGUCUUCACAACAGCACAGCAAUAAACAUUGUGAUUGUGUGGACAUGCUGACUCUCCCCAGUCUGCUUCUCUUGCGGUCGCACUAGUGUGGAAUUCUCGGGUGUCAAGG
B8: ENSMUSG00000022095.269|Fam160b2|31:51;98:102;234:239 (ssRNA)
RNA: GGGAGUUCUACAGUCCGACGAUCGCUUCGAUAUCCGCAUGCUAAGAGAGAGAGCGAGCUAUGAAUGAAUGUGACACACACACACACACACACACAGAGAGAGAGAGAGAGAGAGAGAGCUGUGAGUACACAUGGGUGCUGCACACGGACAGGAGCAGAUCUUGGUGGAGUGGGUCUACACUUGAGAUUUGUACUCGUUUGAGAGGCUGGGCAAUACUCAAUGCACUUUGGCAUUUGCAUGGUGUCUUCACAACAGCACAGCAAUAAACAUUGUGAUACACACGACAUGCUGACUCUCCCCAGUCUCUUGCGGUCGCACUAGUGUGGAAUUCUCGGGUGUCAAGG
B9: ENSMUSG00000022095.271|Fam160b2|19:39;86:90;222:227 (ssRNA)
RNA: GGGAGUUCUACAGUCCGACGAUCGCUUCGAUAUCCGCAUGCUAAGCUAUGAAUGAAUGUGACACACACACACACACACACACAGAGAGAGAGAGAGAGAGAGAGAGCUGUGAGUACACAUGGGUGCUGCACACGGACAGGAGCAGAUCUUGGUGGAGUGGGUCUACACUUGAGAUUUGUACUCGUUUGAGAGGCUGGGCAAUACUCAAUGCACUUUGGCAUUUGCAUGGUGUCUUCACAACAGCACAGCAAUAAACAUUGUGAUACACACGACAUGCUGACUCUCCCCAGUCUGCUUUUCUUUCUCUUGCGGUCGCACUAGUGUGGAAUUCUCGGGUGUCAAGG
B10: ENSMUSG00000022095.266|Fam160b2|1:10;49:69;116:120;252:257 (ssRNA)
RNA: GGGAGUUCUACAGUCCGACGAUCGCUUCGAUAUCCGCAUGCUAACACACACACAGAGAGAGAGAGAGAGAGCGAGCUAUGAAUGAAUGUGACACACACACACACACACACACAGAGAGAGAGAGAGAGAGAGAGAGCUGUGAGUACACAUGGGUGCUGCACACGGACAGGAGCAGAUCUUGGUGGAGUGGGUCUACACUUGAGAUUUGUACUCGUUUGAGAGGCUGGGCAAUACUCAAUGCACUUUGGCAUUUGCAUGGUGUCUUCACAACAGCACAGCAAUAAACAUUGUGAUACACACGACCUCUUGCGGUCGCACUAGUGUGGAAUUCUCGGGUGUCAAGG

Chain of TDP-43 (Q13148 whole entry): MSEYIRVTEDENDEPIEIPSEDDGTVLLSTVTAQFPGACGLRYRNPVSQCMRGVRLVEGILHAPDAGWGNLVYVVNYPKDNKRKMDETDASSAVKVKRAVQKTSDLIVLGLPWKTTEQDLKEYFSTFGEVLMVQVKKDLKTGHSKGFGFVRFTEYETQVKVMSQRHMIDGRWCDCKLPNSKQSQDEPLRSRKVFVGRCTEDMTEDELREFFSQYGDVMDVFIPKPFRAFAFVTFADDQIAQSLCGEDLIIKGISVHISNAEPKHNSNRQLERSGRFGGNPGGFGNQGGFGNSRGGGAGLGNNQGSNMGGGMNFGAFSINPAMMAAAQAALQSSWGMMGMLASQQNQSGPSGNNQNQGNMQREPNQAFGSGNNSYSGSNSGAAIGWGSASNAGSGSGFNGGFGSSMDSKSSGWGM

This assay has as its target TDP-43 (Homo sapiens, UniProt Q13148 1-414). Briefly: RNA Bind-n-Seq with designed 260-mer pool; 25 mM Tris-HCl, 150 mM KCl, 3 mM MgCl2, BSA (printed 500 mg/mL), 20 units/mL SUPERase IN; pH not stated; 500 nM RNA pool, 1 h, 4 C; TDP-43 5, 50, 500 nM; high values mean tight binding. The conditions noted are these: protein: recombinant; tags: SBP (GST cleaved off with PreScission; pGEX-GST-SBP). The procedure, abridged: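 Duplicate measurements used two independent batches of recombinant SBP-tagged TDP-43, which was captured on streptavidin beads at 5, 50 or 500 nM. The beads were incubated with 500 nM of an in vitro-transcribed 260-nt 3′ UTR oligo pool for 1 h at 4 °C in 25 mM Tris-HCl, 150 mM KCl, 3 mM MgCl2, BSA and SUPERase IN. After washing, biotin elution, reverse transcription, PCR amplification and sequencing, binding was expressed as R: each oligo's normalized read abundance in the bound sample over its abundance in input.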
Consider B1, for which the binding signal is 5.83 R (bound/input frequency ratio). Next, B2: 4.46 R (bound/input frequency ratio); B3: 7.25 R (bound/input frequency ratio). Next, B4: 5.79 R (bound/input frequency ratio); B5: 6.67 R (bound/input frequency ratio). In the case of B6, the binding signal was 7.64 R (bound/input frequency ratio). As for B7, the figure is 7.19 R (bound/input frequency ratio); as for B8, 4.63 R (bound/input frequency ratio).

With B9, the binding signal is 4.21 R (bound/input frequency ratio). As for B10, the figure is 4.83 R (bound/input frequency ratio).
